Rows were chosen to be rich in hits. Some 3.1% of all compounds tested hit in one or more screens of this group.
Tau FP inhib – inhibitors of human tau fibril formation; P10636; K18 P301L tau heparin fibrillization, Alexa594 FP, 6 h; Potency, µM (top dose mostly 57.7 µM), inactives show at the highest dose activity, negative = inhibition, actives largely listed as inhibitors; 0.39% of 280,000 active; AID 1468; further: nearly all actives have a fitted effect of over 55% in size
Target sequence (P10636 561-689 P618L limits assumed): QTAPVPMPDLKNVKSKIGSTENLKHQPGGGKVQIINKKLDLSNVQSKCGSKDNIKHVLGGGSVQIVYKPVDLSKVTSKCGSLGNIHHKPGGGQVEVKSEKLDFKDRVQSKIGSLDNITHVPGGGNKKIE
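Quantitative HTS format: compounds meet 15 uM recombinant K18 P301L tau and Alexa 594-tau tracer in 100 mM sodium acetate pH 7; 20 uM heparin triggers fibrillization at 37 C over 6 hr; FP gives the signal.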
Tau fibril ThT – inhibitors of human tau fibril formation, thioflavin T binding; Potency, µM (doses to about 57.4 µM), for inactives: at the top dose activity, negative = inhibition, hits mostly inhibitors; 2.1% of 270,000 active; AID 1460; recombinant tau K18 P301L, heparin-induced fibrillization, ThT fluorescence; further: nearly all actives have a fitted effect of over 55% in size
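Aggregation was driven by heparin (20 uM final) acting on recombinant tau […] bearing P301L in 100 mM sodium acetate pH 7; fibrils were detected with Thioflavin T.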
GoLoco inh red – inhibitors of human Gai1-RGS12 GoLoco interaction (red fluorophore); Potency, µM (titrated, usually from 61.6 µM), without a hit: at the top dose activity, negative = inhibition, hits mostly inhibitors; 0.44% of 230,000 active; P63096; Gai1:RGS12 GoLoco peptide FP, rhodamine, 10 min; active means well fitted inhibition curve with a large enough effect, not every such curve was filed as active; inactive means no such curve, though single readings can be large or run the other way; further: nearly all actives have a fitted effect of over 30% in size
Target sequence (P63096 whole entry, looked up): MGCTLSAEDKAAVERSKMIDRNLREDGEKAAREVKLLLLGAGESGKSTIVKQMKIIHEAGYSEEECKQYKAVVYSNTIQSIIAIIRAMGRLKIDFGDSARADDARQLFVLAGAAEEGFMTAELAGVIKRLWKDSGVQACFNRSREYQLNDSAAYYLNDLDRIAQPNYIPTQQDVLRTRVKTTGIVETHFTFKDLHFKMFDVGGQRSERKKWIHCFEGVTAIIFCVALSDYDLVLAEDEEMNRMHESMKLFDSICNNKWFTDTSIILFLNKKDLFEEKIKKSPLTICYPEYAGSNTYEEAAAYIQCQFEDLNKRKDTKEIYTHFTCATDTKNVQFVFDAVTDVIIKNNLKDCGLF
TR SRC2 fluor cs – Texas Red fluorescence interference in TRb-SRC2 counter-screen. TRb/SRC2 Texas Red total fluorescence interference. Potency, µM (titrated, usually from 106 µM), inactives show at the top dose fluorescence change, negative = quenching. 0.29% of 280,000 active. AID 1479; active means well fitted curve in either direction with a large enough effect; inconclusive means small, poorly fitted or top-dose-only effect
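Human TRb ligand-binding domain at 0.6 uM with 20 nM Texas Red SRC2 peptide in Tris buffer containing 1 uM T3 and 5% DMSO, incubated with compound 5 h at ambient temperature. Total fluorescence (555/632 nm) calculated as parallel + 2 × perpendicular.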
TRb-SRC2 inh – inhibitors of human thyroid hormone receptor beta-SRC2 interaction; TRbeta-SRC2 peptide binding, fluorescence polarization; receptor liganded with 1 µM T3; Potency, µM (top dose mostly 106 µM), inactives show at the highest dose activity change, negative = inhibition, most hits filed as inhibitors; P10828; 0.065% of 280,000 active;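 further: plate controls were bound peptide for no effect and peptide without receptor for full effect; nearly all actives have a fitted effect of over 50% in size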
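Read-out is fluorescence polarization (555 nm excitation, 632 nm emission) of a Texas Red SRC2 coactivator peptide; loss of signal reflects blocked binding to human TRb ligand-binding domain in the presence of 1 uM T3.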
Tau fluor counter – counter-screen for tau fibril formation inhibitors | AID 1463 | tau K18 P301L (four-repeat tau fragment) Alexa594 fluorescence, heparin fibrillization | Potency, µM (doses to about 57.7 µM), without a hit: top-dose activity change, negative = decrease | 0.93% of 280,000 active; further: nearly all actives have a fitted effect of over 55% in size
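Human K18 P301L tau (15 uM unlabeled plus 0.24 uM Alexa 594-labeled, final) in 100 mM sodium acetate pH 7 was mixed with compound and 20 uM heparin and incubated 6 hr at 37 C.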
An asterisk follows results filed as active; ? = inconclusive; / = no result shown; ! = not confirmed by another sample; [ ] = another dose, or the depositor's remark. Unless noted, the call rests on the fitted dose curve; in most records, active means well fitted curve in the direction sought with a large enough effect; inconclusive means small, poorly fitted or top-dose-only effect, or another doubt; inactive means no such curve, though single readings can be large; an effect the other way counts as inactive or inconclusive. Unless noted, on the % scale 0 is the no-effect control and ±100 the full control effect; potency means the concentration at half of the fitted maximal effect.

SMILES	Tau FP inhib	Tau fibril ThT	GoLoco inh red	TR SRC2 fluor cs	TRb-SRC2 inh	Tau fluor counter
CCOC(=O)c1sc(NC(=O)Nc2ccccc2)cc1C	?	?	8%	2%	7%	14µM*[quencher]
COc1ccc2c(c1)Cc1sc(NC(=O)c3cccc(F)c3)nc1-2	-9%	3.2µM*	/	-11%	5%	?
COc1ccccc1C(=O)Oc1ccccc1C(=O)Nc1ccccc1	2%	-13%	6%	-6%	4%	-2%
CC(=O)OC[C@@H]1O[C@@H](O/N=C2/C[C@@H](O)[C@@H](O)[C@@H]3[C@@H]4C(=O)N(Cc5ccccc5)C(=O)[C@H]4CC[C@@H]23)[C@H](OC(C)=O)[C@H](OC(C)=O)[C@@H]1OC(C)=O	-13%[11.6 µM]	-5%[11.5 µM]	/	-1%[11.2 µM]	1%[11.2 µM]	-19%[11.6 µM]
Cc1ccc2c(c1)C1CN(C)CCC1N2C(=O)c1ccccc1NS(=O)(=O)c1cccc(C(F)(F)F)c1 (centres undefined)	-2%	-8%	-3%	-18%	0%	-18%
CCCCCCC(=O)Nc1nc(C)c(-c2csc(Nc3ccc(Cl)cc3)n2)s1	0%	5µM*	66%	2%	3%	6.3µM*[quencher]
CCOc1ccc(-n2c(O)cc(=O)[nH]c2=O)cc1	?	/	4%	0%	0%	?
Cc1cccc(C2=NN(c3ccccc3)[C@H](CO)[C@H]2c2ccccc2)c1	?	?	14%[88.7 µM]	-8%	0%	18µM*[quencher]
O=C(Cn1c(=O)n(Cc2nc(-c3ccccc3)no2)c(=O)c2ccccc21)Nc1cccc(Cl)c1	28µM*	?	/	-2%	5%	-27%
COc1ccc(-n2nc3ccccc3n2)cc1	10%	-4%	-4%	-1%	-2%	-1%
COC(=O)c1cc(-c2ccc(OC)c(OC)c2)n[nH]1	-9%	?	13%	0%	-2%	-10%
COc1ccc(-c2csc(Nc3ccc(S(=O)(=O)Nc4cc(C)on4)cc3)n2)cc1C	13%	13µM*	9%	-2%	1%	?
CC(C)CCNC(=O)c1ccc2c(c1)N(Cc1ccccc1F)C(=O)c1ccccc1S2=O (centres undefined)	-7%	5%	/	1%	-6%	-23%
CC1CCC(NC(=O)C2(C)Cc3ccccc3C(=O)N2Cc2ccc(F)cc2)CC1 (centres undefined)	-8%	0%	/	-1%	1%	-11%
CCOC(=O)c1ccoc1CSCc1ccc(C(=O)OC)o1	?	25µM*	22%	-4%	-9%	-28%
O=C1CCCC2=C1C(c1ccc(Cl)cc1)C1C(=O)c3ccccc3C1=N2 (centres undefined)	14%	16µM*	18%	-3%	2%	22µM*[quencher]
Oc1cccc(Nc2ccccc2)c1	/	/	-1%	0%	1%	/
COc1cc(Nc2nc(SCc3ccccc3F)nc3ccccc23)cc(OC)c1	7.1µM*	?	/	-2%	11%	?
S=C(NCc1ccccc1)N1CCc2ccccc2C1	?	-7%	-1%	-5%	-3%	?
CCOC(=O)c1sc2cc([N+](=O)[O-])cc(SCC(=O)OC)c2c1N	-9%	7.1µM*	50%	-4%	-15%	?
Cc1cccc(NC(=O)Cn2c(=O)n(CCc3c[nH]c4ccccc34)c(=O)c3cccnc32)c1	-7%	-13%	24%	-3%	9%	11µM*[quencher]
COc1ccccc1NC(=O)CSc1ncn(-c2ccccc2)n1	-9%	-1%	11%	2%	5%	-10%
CCOC(=O)C1=NN(c2ccccc2)C2(S1)SC(C(C)=O)=C(C)N2c1ccccc1 (centres undefined)	5%	?	14%	3%	-5%	-25%
COC(=O)CC1(c2cccc3ccccc23)C(=O)c2ccccc2C1=O	-5%	16µM*	-4%	-5%	8%	?
Oc1ccc(NCc2ccccc2OCc2ccccc2F)cc1	22µM*!	16µM*	-14%	9%[11.2 µM]	35µM*!	7.9µM*[quencher]
